# Source: PubChem BioAssay AID903 (National Center for Advancing Translational Sciences (NCATS), 2007)
# Hit rate of the full screen: of about 55,000 compounds, about 340 (0.62%) were called active. Not shown: some 3% with an inconclusive outcome. Calls follow the shape of the dose curve; as a rule, active = well fitted cell-killing curve with a large enough effect; inconclusive = small, poorly fitted or top-dose-only effect; inactive = no such curve, though single readings can be large or run the other way. The entries come from a sample that favours actives as a whole.
# Assay: qHTS Screen for Compounds that Selectively Target Cancer Cells with p53 Mutations: Cytotoxicity of p53 Null Cells at the Permissive Temperature; also: nearly all actives have a fitted effect of over 55% in size;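 as to activity change, negative = cytotoxicity: 0% = DMSO only and -100% = full killing by 100 µM tamoxifen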
# Conditions: H1299-neo p53 null cells, ATP luminescence, 24 h, 32C; series mostly up to 46.1 µM; activity change, negative = cytotoxicity: at the top concentration
# From the text: NIH Chemical Genomics Center [NCGC] NIH Molecular Libraries Screening Centers Network [MLSCN] MLSCN Grant: 1 X01 MH079844-01 Assay Submitter (PI): Dr. SUN, YI, University of Michigan NCGC Assay Overview: Synthetic Lethal Screen for Compounds to Kill Cancer Cells with p53 Mutation. Tumor suppressor gene p53 serves as a major cellular barrier against tumorigenesis. […] The goal of this screening is to identify small molecule probes that selectively kill cancer cells with mutations in p53. This screening was carried out using two lines of H1299 lung cancer cells. The H1299-p53 A138V line express a temperature sensitive p53 mutant (p53ts) in which the mutant p53 protein (A138V) is in the mutant confirmation when grown at 39C (the nonpermissive temperature) and in the wild type conformation when grown at 32C (the permissive temperature). A H1299-neo line (p53 null) grown at both 39C and 32C were used as counter-screens to filter out false positive associated with temperature shifting. The small molecular compounds that selectively target mutant p53-containing cancer cells were selected as candidate probes for further study. A cytotoxicity assay based on the measurement of ATP contents in cells was used in this screen. Concentration-responses of all the compounds in the library collection were determined in qHTS using the cell lines and temperature conditions as above.
# NCGC Assay Protocol Summary: Both the H1299-p53A138V and H1299-neo cell lines were provided by Dr.Yi Sun, a PI at the University Michigan. The cells were maintained and cultured at 37C. The resuspended frozen cells were used to plate the cells in the 1536-well assay plates at a density of 600 cells per well in 5 ul medium. The assay plates with the cells were incubated at 37C for 16 to 30 hours before the experiments. The library compounds in DMSO solution were added to the cells in assay plates and incubated 24 hours at 39C (for mutant p53 conformation) or 32C (for normal p53 conformation as control). An ATP_lite assay kit (PerkinElmer) was used to determine the cell viability. Tomaxifen (100uM) was used as the positive control for cell killing. Data were normalized to the controls for basal activity (DMSO only) and 100% killing (100uM tamoxifen). AC50 values were determined from concentration-response data modeled with the standard Hill equation. P53 assay protocol: 1. Reagent; 5 uL H1299-p53A138V or H1299-neo cell cells/well 2. Time; overnight; 37C incubation 3. Compounds; 23 nL; 5.9 nM to 46 uM 4. Controls; 23 nL; Tamoxifen 100 uM 5. Time; 24 hr; 32C incubation 6. Reagent; 3 uL; ATP_Lite reagent 7. Time; 20 min; Room Temperature 8. Detection; Luminescence; Viewlux plate reader Keywords: p53, synthetic lethal, cancer, cell viability, cytotoxicity, H1299 cell line, luminescence, MLSMR, MLSCN, NIH Roadmap, qHTS, NCGC
# Potency is read from the fitted curve at half-maximal effect.
SMILES,"activity change, negative = cytotoxicity",Potency
CCOc1ccc(NC(=O)CN2CCN(CC(=O)Nc3ccc(OC)cc3)CC2)cc1,–,inactive
COc1cccc(CNCc2c(C(=O)O)n(Cc3ccc(C)cc3)c3cc(C)ccc23)c1OC,-5.03% (inactive),–
CC(C)C(=O)Nc1cccc(NC(=O)c2ccc([N+](=O)[O-])cc2Cl)c1,-9.2% (inactive),–
O=C(Cc1c[nH]c2ccccc12)N/N=C/c1cccc(F)c1,-18.8% (inactive),–
Cc1ccc2[nH]c3c(=O)n(CC(=O)NC(C)C)ncc3c2c1,-1.55% (inactive),–
COc1ccc2cc(-c3nc(Cl)c4c5c(sc4n3)CC(C)CC5)c(=O)oc2c1 (stereo not drawn),-0.526% (inactive),–
Cc1nnc(N2CCC(C(=O)Nc3ccc(F)cc3)CC2)c2nn(-c3ccc(Cl)cc3)c(C)c12,12.4% (inactive),–
Cn1c(=NC(=O)c2ccc3c(c2)OCCO3)sc2cc(S(C)(=O)=O)ccc21,0.0269% (inactive),–
CC1CCN(C(=O)Cn2c(=O)n(-c3ccc(Cl)cc3)c(=O)c3c4c(sc32)CCC4)CC1,0.896% (inactive),–
COc1ccccc1N1CCN(c2ccc(=O)n(CC(=O)NCc3ccc(OC(C)C)cc3)n2)CC1,-1.62% (inactive),–
O=C(NCc1ccccc1)C(=O)NCC(c1ccco1)S(=O)(=O)c1ccc(Cl)cc1 (stereo not drawn),7.23% (inactive),–
CC(C)c1ccc(NC(=O)c2ccc3c(O)c(S(=O)(=O)c4ccccc4)c(=O)[nH]c3c2)cc1,–,12.6 µM (active)
Cc1ccc(C(=O)Nc2ccc3[nH]c(=O)c(=O)[nH]c3c2)cc1,-11.2% (inactive),–
Cc1ccc(CCNC(=O)C2CCN(c3nnc(-n4cccc4CNc4ccc(C)cc4)s3)CC2)cc1,21.3% (inactive),–
COc1ccc2oc(=O)c(-c3cn4c(n3)sc3cc(OC)ccc34)cc2c1,-2.92% (inactive),–
CCOC(=O)CSc1nc2ccc(C)cc2[nH]1,-2.59% (inactive),–
Cc1ccc(CSc2nc3ccsc3c(=O)n2CCC(C)C)cc1,-2.95% (inactive),–
O=C(OCc1cc(=O)n2nc(C3CC3)sc2n1)c1ccccc1Cl,-2.28% (inactive),–
CCC(C)NC(=O)c1ccccc1NC(=O)c1ccccc1N(C)S(C)(=O)=O (stereo not drawn),7.32% (inactive),–
CCCCc1nn2c(=O)cc(COC(=O)c3cccc(NC(=O)COc4ccccc4)c3)nc2s1,-9.02% (inactive),–

SMILES,"activity change, negative = cytotoxicity",Potency
Cc1ccc(NC(=S)NC(=O)/C=C/c2ccc(Cl)cc2)cc1,0.296% (inactive),–
CN(C)c1ccc(NC(=O)CSc2nc(-c3ccco3)cc(C(F)(F)F)n2)cc1,10.9% (inactive),–
CCCCCn1c(CCNC(=O)c2ccc(F)cc2)nc2ccccc21,10.3% (inactive),–
COc1ccc(-c2nc(SCC(=O)N3CCCCC3C)n[nH]2)cc1 (stereo not drawn),-7.2% (inactive),–
O=C(CSc1nc2nccnc2c(=O)n1CCc1c[nH]c2ccccc12)Nc1ccccc1F,34% (inactive),–
CCCOc1ccc(-c2cccc(NS(=O)(=O)c3ccccc3)c2)nn1,22.4% (inactive),–
Cc1cccc(-n2ncc(C(=O)N3CCC(C)CC3)c2C2CCN(C(=O)OC(C)(C)C)CC2)c1,2.94% (inactive),–
O=C(NCc1ccccc1Cl)C1=Cc2cc(Br)ccc2OC1,33.2% (inactive),–
Cc1nc2ccc(S(=O)(=O)N(CC(=O)Nc3ccc(F)cc3)Cc3ccccc3)cc2s1,-15.1% (inactive),–
O=C(Nc1ccc(OC(F)(F)F)cc1)C1CCCN(S(=O)(=O)c2ccc(Br)s2)C1 (stereo not drawn),1.93% (inactive),–
CCOc1cc(CNCc2ccccn2)ccc1OCC(=O)NC(C)(C)C,-6.1% (inactive),–
Cc1ccc2nc3c(cc(C(=O)NC4CCCCC4)c(=N)n3C(C)C)c(=O)n2c1,2.45% (inactive),–
CCC1(C)CC(=O)c2c(ccc3oc(C(=O)Nc4ccc(C(C)=O)cc4)c(C)c23)O1 (stereo not drawn),-21.6% (inactive),–
COC(=O)/C(NC(C)=O)=C(\C)c1ccc(Cl)cc1,4.98% (inactive),–
O=C(COc1ccccc1)OCc1cc(=O)n2nc(-c3cccs3)sc2n1,2.83% (inactive),–
COc1ccc(C(=O)COC(=O)CCCC(=O)Nc2cc(C(F)(F)F)ccc2Cl)cc1,2.12% (inactive),–
COc1ccc(CCNC(=O)c2cc(=O)c3c(C)cc(C)cc3o2)cc1OC,-0.239% (inactive),–
CCOC(=O)NC(=O)CSc1nnc(SCCC(=O)O)s1,-2.55% (inactive),–
CCOC(=O)c1cccc(NS(=O)(=O)c2cn(C)c(C)n2)c1,-3.89% (inactive),–
Cc1ccc(-c2nnc(SCC(=O)N/N=C/c3cccs3)n2-c2ccc(C)cc2)cc1,-10.3% (inactive),–

SMILES,"activity change, negative = cytotoxicity",Potency
O=C(CCC(=O)N1CC2CCCN2c2ccccc21)NCc1ccccc1Cl (stereo not drawn),-2.37% (inactive),–
COc1ccc(C(=O)Nc2onc3c2CCCC3)cc1,–,7.94 µM (active)
Cc1ccc(Cl)cc1NC(=O)CCC(=O)N1CC(C)Sc2ccccc21 (stereo not drawn),3.24% (inactive),–
CCCOc1ccc(C2c3c(-c4ccccc4O)n[nH]c3C(=O)N2Cc2cccnc2)cc1 (stereo not drawn),38.5% (inactive),–
Clc1ccc(-n2nnnc2-c2cnc(-c3ccccn3)nc2-c2cccs2)cc1,18% (inactive),–
CCc1nc2ccc(C(=O)N3CCN(c4cc(Cl)ccc4C)CC3)cc2nc1CC,16.6% (inactive),–
COC(=O)c1cnn(-c2ccc(C(=O)Nc3ccc(OC(F)(F)F)cc3)cc2)c1N,-7.31% (inactive),–
Cc1ccc2[nH]cc(CCCN3C(=O)c4ccccc4C3=O)c2c1,-13.4% (inactive),–
COc1ccc(N2CCN(S(=O)(=O)CCNC(=O)C(c3ccccc3)c3ccccc3)CC2)cc1,-14.2% (inactive),–
Cc1cc(C)c2oc(-c3cccc(NC(=O)c4cccc(F)c4)c3C)nc2c1,-11.5% (inactive),–
COc1ccc2c(c1)Cc1sc(NC(=O)c3ccccc3Br)nc1-2,-29.5% (inactive),–
CCCC(=O)Nc1ccc2oc(-c3ccc(O)c(Br)c3)nc2c1,-17.9% (inactive),–
Cn1nnc2c(N3CCN(c4ccccc4)CC3)ncnc21,2.99% (inactive),–
N#C/C(=C\c1ccccc1F)c1nc2ccccc2c(=O)[nH]1,-2.22% (inactive),–
O=C(CC1N=C2c3ccccc3N=C(SCc3ccc(F)cc3)N2C1=O)NCc1cccs1 (stereo not drawn),8.54% (inactive),–
Cc1cccc(NC(=O)Cn2cc(S(=O)(=O)Cc3ccccc3Cl)c3ccccc32)c1,0.404% (inactive),–
Cc1ccc2nc(/C(C#N)=C/c3ccccc3F)[nH]c2c1,-5.46% (inactive),–
COC(=O)c1c(NC(=O)c2ccc(Cl)c(Cl)c2)sc2c1CCCC2,3.23% (inactive),–
